The source of these data is PubChem BioAssay (NCATS).

Unmarked numbers belong to inactive results. Results filed as inconclusive are left out. Activity calls are given as the source filed them. Unless noted, calls come from the whole dose curve; as a rule, active = well fitted curve in the direction sought with a large enough effect; inconclusive = small, poorly fitted or top-dose-only effect, or another doubt; inactive = no such curve, though single readings can be large; an effect the other way counts as inactive or inconclusive.

The target in experiment [1] is Lysosomal acid glucosylceramidase (Homo sapiens) (UniProt P04062). In words: Glucocerebrosidase-p2 (AID 348; in the data active = potency below about 10 µM; note: potency is the fitted concentration of half-maximal effect). The note with it: purified GBA, blue fluorogenic substrate, 40 min. The method, boiled down: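 Normal human glucocerebrosidase (0.2 nM) with blue fluorogenic substrate (80 uM final) in citrate/phosphate pH 5.9 with 10mM sodium taurocholate, 0.01% tween-20; 40 min RT, NaOH/glycine stop; fluorescence Ex 365/Em 440; AC50 from a titration from 0.6 nM upwards.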
Chain of Lysosomal acid glucosylceramidase (Homo sapiens) (P04062 whole entry, looked up): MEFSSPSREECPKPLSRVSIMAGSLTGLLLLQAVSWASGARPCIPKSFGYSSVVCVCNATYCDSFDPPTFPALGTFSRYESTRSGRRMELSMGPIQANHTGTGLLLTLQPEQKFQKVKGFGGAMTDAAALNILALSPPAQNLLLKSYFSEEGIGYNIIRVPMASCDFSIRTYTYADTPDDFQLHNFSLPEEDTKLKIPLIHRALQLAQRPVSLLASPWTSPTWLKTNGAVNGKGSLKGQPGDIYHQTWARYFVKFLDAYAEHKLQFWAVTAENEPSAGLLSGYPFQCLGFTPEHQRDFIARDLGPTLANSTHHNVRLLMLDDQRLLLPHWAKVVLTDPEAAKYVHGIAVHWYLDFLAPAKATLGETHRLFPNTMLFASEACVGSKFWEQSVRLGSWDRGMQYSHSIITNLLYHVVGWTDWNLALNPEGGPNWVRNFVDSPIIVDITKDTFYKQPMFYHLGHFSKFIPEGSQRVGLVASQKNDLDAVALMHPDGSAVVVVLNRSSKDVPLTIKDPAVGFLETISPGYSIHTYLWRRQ

Experiment [2] can be described thus: AP1 Signaling Pathway (AID 357; active = well fitted curve in either direction with a large enough effect, not every such curve was filed as active; note: % is set by controls: 0 for no effect and ±100 for the full control effect). The note with it: ME-180 AP-1-bla reporter, EGF-induced, beta-lactamase ratio, 5 h; at 7.69 µM (top of the series) unless noted. Put shortly: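 A ratiometric CCF4 readout (405 nm excitation; 460 and 530 nm emission) quantified AP-1-driven beta-lactamase in ME-180 cells after 5 h with compound and EC50 EGF; AC50 values were derived for activators and inhibitors.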

In experiment [3] the target is Cytochrome P450 1A2 (Homo sapiens) (UniProt P05177). In words: p450-cyp1a2 (AID 410; calls by dose curve; note: potency is the fitted concentration of half-maximal effect;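 for activity change, negative = inhibition: -100% = full effect of reference inhibitor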). Particulars: recombinant CYP1A2, luciferin-ME demethylation, luminescence; series mostly up to 57 µM. Put shortly: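 Luminescent demethylation readout: Luciferin-ME (100uM, equal to Km) turned over by 20nM CYP1A2 for 60 min at room temperature after NADPH regeneration addition, following 10 min compound preincubation. Normalization used 57 uM furafylline as full inhibition.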
Chain of Cytochrome P450 1A2 (Homo sapiens) (P05177 whole entry, looked up): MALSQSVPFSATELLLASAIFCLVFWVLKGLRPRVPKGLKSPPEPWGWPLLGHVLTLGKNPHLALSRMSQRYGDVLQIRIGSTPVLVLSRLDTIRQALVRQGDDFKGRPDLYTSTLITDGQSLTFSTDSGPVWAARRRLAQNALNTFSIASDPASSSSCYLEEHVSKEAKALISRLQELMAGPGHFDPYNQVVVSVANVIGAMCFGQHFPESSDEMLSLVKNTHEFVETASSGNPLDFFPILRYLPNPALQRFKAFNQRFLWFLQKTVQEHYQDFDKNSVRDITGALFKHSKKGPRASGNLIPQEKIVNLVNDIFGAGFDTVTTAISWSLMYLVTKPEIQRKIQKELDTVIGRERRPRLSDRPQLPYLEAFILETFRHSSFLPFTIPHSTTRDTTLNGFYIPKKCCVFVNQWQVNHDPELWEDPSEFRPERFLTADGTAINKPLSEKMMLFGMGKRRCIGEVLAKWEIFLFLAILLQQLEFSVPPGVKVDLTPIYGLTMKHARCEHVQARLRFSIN

A short description of experiment [4]: NFAT Signaling Pathway (AID 444; active = well fitted curve in either direction with a large enough effect, not every such curve was filed as active;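 note: carbachol stimulus at about its EC50 of 1 µM final; % is set by controls: 0 for no effect and ±100 for the full control effect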). The note with it: Jurkat NFAT-bla M1, carbachol, beta-lactamase ratio, 5 h; at 7.69 µM (top of the series) unless noted. Put shortly:
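Jurkat cells carrying an NFAT-driven β-lactamase reporter and co-transfected muscarinic M1 receptor were treated with compound plus carbachol (1 uM final, an EC50 level) for 5 h at 37 °C. CCF4 loading followed for 1 h at RT; 460/530 nm ratio gave %activity.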

Experiment [5] can be described thus: Stat Signaling Pathway (AID 446; active = well fitted curve in either direction with a large enough effect, not every such curve was filed as active;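 note: ME-180 cervical cancer cells given 40 pM IL-6 alongside compound; SIE-controlled beta-lactamase reporter measured as 460/530 nm FRET emission ratio; % is set by controls: 0 for no effect and ±100 for the full control effect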). The note with it: ME-180 (cervical carcinoma) SIE beta-lactamase reporter, IL-6 stimulated, 5 h; at 7.69 µM (top of the series) unless noted. Put shortly: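 Emission at 460 and 530 nm (excitation 405 nm) reports SIE-controlled beta-lactamase in ME-180 cells. Cells received compound with 40 pM IL-6 for 5 hrs at 37 C; data scaled between 300 pM IL-6 and 125 nM JAK-inhibitor controls.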

Experiment [6] concerns the target Glucocorticoid receptor (Homo sapiens) (UniProt P04150). Nature of the experiment: GR-GFP Redistribution (AID 450;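 active = compounds whose dose series gives a full or clear partial fitted curve of increased nuclear translocation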; note: potency is the fitted concentration of half-maximal effect). Particulars: U2OS GR-GFP nuclear translocation, laser cytometry, 2 h.
The target is the same in experiment [7]. In words: GR-EFC Redistribution (AID 451; calls by dose curve; note: potency is the fitted concentration of half-maximal effect). The note with it: CHO-K1 GR-EFC translocation, beta-gal luminescence, 2 h. The method, boiled down:
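CHO-K1 cells stably expressing nuclear-localized β-gal enzyme acceptor and GR fused C-terminally to the enzyme donor fragment; ligand-driven nuclear translocation restores β-gal by complementation. Compounds titrated up to 46 uM final, 2 h at 37 °C; luminescence read.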

Experiment [8] addresses Mitogen-activated protein kinase 10 (Mus musculus) (UniProt Q61831). Nature of the experiment: JNK3 AlphaScreen Assay (AID 530; active = well fitted curve in either direction with a large enough effect, not every such curve was filed as active;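 note: kinase came from lysate of stimulated human HepG2 cells; signal reports phosphorylation of biotinylated GST-cJun 1-79 at Ser73 with 10 µM ATP; % is set by controls: 0 for no effect and ±100 for the full control effect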). Particulars: JNK3 lysate, c-Jun phosphorylation; series mostly up to 57.1 µM. The method, boiled down:
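Phosphorylation of biotinylated GST-cJun(1-79) at Ser73 is measured by AlphaScreen proximity luminescence. Enzyme is JNK3 in HepG2 lysates activated with interleukin-1beta and tumor necrosis factor alpha; ATP is 10 uM final.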

Experiment [9] deals with 3',5'-cyclic-AMP phosphodiesterase 4B (Homo sapiens) (UniProt Q07343). Nature of the experiment: qHTS Assay for Inhibitors of PDE-IV (AID 607; active = well fitted activation curve with a large enough effect in the main read-out, with a control signal flat, not every such curve was filed as active; note: % of control where 0% means no effect). The note with it: HEK293 ACTOne CNG channel cells, membrane potential fluorescence; series mostly up to 22.9 µM. The method, boiled down: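 The readout is membrane depolarisation from a cAMP-sensing CNG channel, detected with a potential dye at ex 535/em 590. Cells were HEK293-derived (endogenous PDE-IV) at 1000 cells/well, titrated up to 22.9 uM final.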
Chain of 3',5'-cyclic-AMP phosphodiesterase 4B (Homo sapiens) (Q07343 whole entry, looked up): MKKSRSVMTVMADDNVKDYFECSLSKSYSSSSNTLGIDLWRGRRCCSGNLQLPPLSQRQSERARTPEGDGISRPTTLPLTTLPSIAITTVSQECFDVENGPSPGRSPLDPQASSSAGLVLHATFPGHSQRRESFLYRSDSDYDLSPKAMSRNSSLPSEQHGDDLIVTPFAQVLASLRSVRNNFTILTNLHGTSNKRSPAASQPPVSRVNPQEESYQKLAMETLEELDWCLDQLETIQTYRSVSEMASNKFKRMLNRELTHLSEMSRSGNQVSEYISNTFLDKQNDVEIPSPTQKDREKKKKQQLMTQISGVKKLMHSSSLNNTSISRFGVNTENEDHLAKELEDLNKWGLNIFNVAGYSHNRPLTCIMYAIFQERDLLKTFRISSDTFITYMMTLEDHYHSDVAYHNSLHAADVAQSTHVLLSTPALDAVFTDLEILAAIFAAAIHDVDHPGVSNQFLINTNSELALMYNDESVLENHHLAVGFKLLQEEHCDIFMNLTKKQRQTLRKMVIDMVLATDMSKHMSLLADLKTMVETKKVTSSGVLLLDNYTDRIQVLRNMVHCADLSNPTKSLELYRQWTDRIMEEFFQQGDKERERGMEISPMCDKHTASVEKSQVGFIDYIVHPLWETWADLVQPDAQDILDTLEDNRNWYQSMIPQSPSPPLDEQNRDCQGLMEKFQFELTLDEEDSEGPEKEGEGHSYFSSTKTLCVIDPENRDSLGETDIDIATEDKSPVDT
For orientation: In qHTS, concentration-response curves come from the screen itself.

In experiment [10] the target is Cytochrome P450 3A4 (Homo sapiens) (UniProt P08684). Nature of the experiment: qHTS Assay for Activators of Cytochrome P450 3A4 (AID 885). Note: nearly all actives have a fitted effect of over 65% in size. Note: potency is the fitted concentration of half-maximal effect. The note with it: recombinant CYP3A4, Luciferin-PPXE luminescence, 60 min; series mostly up to 57.1 µM. Put shortly: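 Activators are scored by enhanced luminescence from CYP3A4 conversion of luciferin-PPXE (25uM, equal to KM) to luciferin, after 60 min at RT with an NADPH-regenerating system.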
Chain of Cytochrome P450 3A4 (Homo sapiens) (P08684 whole entry, looked up): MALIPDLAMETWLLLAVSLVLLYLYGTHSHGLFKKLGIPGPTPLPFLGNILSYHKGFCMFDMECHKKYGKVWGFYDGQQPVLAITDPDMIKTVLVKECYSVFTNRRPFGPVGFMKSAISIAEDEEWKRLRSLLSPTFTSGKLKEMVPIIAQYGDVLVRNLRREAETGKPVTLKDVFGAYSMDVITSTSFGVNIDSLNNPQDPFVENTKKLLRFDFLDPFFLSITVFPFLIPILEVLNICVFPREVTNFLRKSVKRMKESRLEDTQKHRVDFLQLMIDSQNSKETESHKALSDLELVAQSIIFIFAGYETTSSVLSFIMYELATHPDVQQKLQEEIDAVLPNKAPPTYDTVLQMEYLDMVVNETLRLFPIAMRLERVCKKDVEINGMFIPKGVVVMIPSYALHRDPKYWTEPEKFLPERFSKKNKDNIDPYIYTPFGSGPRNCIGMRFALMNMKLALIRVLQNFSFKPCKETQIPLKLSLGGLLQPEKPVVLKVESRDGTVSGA

Experiment [11] has as its target Dual specificity protein kinase CLK4 (Homo sapiens) (UniProt Q9HAZ1). In words: qHTS Assay for Inhibitors of CDC-like Kinase 4 (Kinase-Glo Assay) (AID 1770). Note: % is set by controls: 0 for no effect and ±100 for the full control effect; nearly all actives have a fitted effect of over 65% in size. The note with it: recombinant Clk4, Kinase-Glo ATP depletion luminescence; series mostly up to 66.7 µM. The method, boiled down: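 25 nM Clk4 with 100 uM RS repeat peptide and 1 uM ATP (final) in Tris pH7.5, 10 mM MgCl2, 4.5 h at room temperature. Remaining ATP measured by Kinase-Glo luciferase luminescence.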

Experiment [12] has the same target. In words: qHTS Assay for Inhibitors of CDC-like Kinase 4 (ADP-Glo Assay) (AID 1771). Note: % is set by controls: 0 for no effect and ±100 for the full control effect; nearly all actives have a fitted effect of over 70% in size. The note with it: recombinant CLK4, ADP-Glo luminescence; series mostly up to 80 µM. The method, boiled down:
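ADP production was read by ADP-Glo luminescence after residual ATP depletion, following 1 h room-temperature reaction of 25 nM Clk4, 1 uM ATP and 100 uM RS peptide with MgCl2, EGTA, DTT and Triton X-100.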

For experiment [13] the target is unchanged. In words: qHTS Assay for Inhibitors of CDC-like Kinase 4 (ADP-FP Assay) (AID 1795). Note: % is set by controls: 0 for no effect and ±100 for the full control effect; nearly all actives have a fitted effect of over 60% in size. Particulars: Transcreener ADP fluorescence polarization; series mostly up to 50 µM. Put shortly:
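Recombinant Clk4 (6.25 nM) phosphorylated 100 uM RS repeat peptide with 1 uM ATP in 25 mM Tris pH 7.5, 10 mM MgCl2, 0.5 mM EGTA, 2.5 mM DTT, 0.01% Triton X-100 for 1 h. ADP was detected by Transcreener ADP2 competitive fluorescence polarization after 30 min at room temperature.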

The target in experiment [14] is Ubiquitin carboxyl-terminal hydrolase 1 (Homo sapiens) (UniProt O94782). Nature of the experiment: Inhibitors of USP1/UAF1: Pilot qHTS (AID 504865).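 Note: rhodamine fluorescence freed from ubiquitin-rhodamine substrate followed over time; top concentration of the series differs between compounds; % is set by controls: 0 for no effect and ±100 for the full control effect; nearly all actives have a fitted effect of over 35% in size.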 Particulars: purified USP1/UAF1, Ub-rhodamine cleavage fluorescence; series mostly up to 54.9 µM. Put shortly:
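USP1/UAF1 complex at 1 nM preincubated 15 min at room temperature with compound, then Ub-Rho substrate added at 150 nM final. Fluorescence (480/540 nm) read kinetically in 50 mM HEPES pH 7.8, 0.5 mM EDTA, 1 mM TCEP, 0.1 mg/ml BSA, 0.01% Tween-20.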

A short description of experiment [15]: Primary qHTS for small molecule stabilizers of the endoplasmic reticulum resident proteome: Secreted ER Calcium Modulated Protein (SERCaMP) assay (AID 1508630). Note: % is set by controls: 0 for no effect and ±100 for the full control effect. Particulars: SH-SY5Y GLuc-SERCaMP (Gaussia luciferase released on ER calcium loss) secretion, thapsigargin, luminescence; series mostly up to 38.4 µM. The method, boiled down: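 The SH-SY5Y reporter protocol was run at 3 concentrations up to 38.3 uM (primary) or 11 concentrations (follow-up): 16 h compound, 100 nM thapsigargin for 4 h, then extracellular luciferase luminescence.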

Experiment [16] deals with Cytochrome P450 3A4 (Homo sapiens) (UniProt P08684). In words: qHTS Assay for Inhibitors and Substrates of Cytochrome P450 3A4 (AID 884). Note: nearly all actives have a fitted effect of over 50% in size. Note: potency is the fitted concentration of half-maximal effect. Particulars: recombinant CYP3A4, Luciferin-PPXE luminescence; series mostly up to 57.1 µM. The method, boiled down: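 Luminescent readout of luciferin produced by CYP3A4 (20 nM) dealkylation of Luciferin-PPXE, 25 uM (its KM). NADPH-driven reaction ran 60 min at RT after 10 min compound preincubation; data scaled to 57 uM ketoconazole as 100% inhibition.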

Experiment [17] addresses Cytochrome P450 2C19 (Homo sapiens) (UniProt P33261). Nature of the experiment: qHTS Assay for Inhibitors and Substrates of Cytochrome P450 2C19 (AID 899). Note: potency is the fitted concentration of half-maximal effect; nearly all actives have a fitted effect of over 60% in size. The note with it: recombinant CYP2C19, luciferin-H EGE luminescence; series mostly up to 57.1 µM. Put shortly: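 NADPH-dependent conversion of Luciferin-H EGE (10uM, at KM) by 5nM enzyme in 50mM KPO4, 60 min at 37C following 10 min compound preincubation. Stopped with luciferin detection buffer; luminescence read after 20 min.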

Chain of Dual specificity protein kinase CLK4 (Homo sapiens) (Q9HAZ1 whole entry, looked up): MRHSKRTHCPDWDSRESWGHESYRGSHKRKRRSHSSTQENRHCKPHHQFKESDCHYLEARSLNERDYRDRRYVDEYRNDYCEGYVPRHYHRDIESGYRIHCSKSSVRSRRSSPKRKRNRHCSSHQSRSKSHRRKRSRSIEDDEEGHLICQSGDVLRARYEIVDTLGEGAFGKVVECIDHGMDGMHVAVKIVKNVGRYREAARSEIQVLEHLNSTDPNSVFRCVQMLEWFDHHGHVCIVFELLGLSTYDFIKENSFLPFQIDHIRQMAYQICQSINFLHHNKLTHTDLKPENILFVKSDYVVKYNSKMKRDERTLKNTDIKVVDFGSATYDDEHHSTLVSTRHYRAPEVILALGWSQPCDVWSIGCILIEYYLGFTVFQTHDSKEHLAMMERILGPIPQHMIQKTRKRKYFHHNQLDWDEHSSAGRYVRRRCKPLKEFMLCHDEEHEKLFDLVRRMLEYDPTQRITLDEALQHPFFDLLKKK
Chain of Ubiquitin carboxyl-terminal hydrolase 1 (Homo sapiens) (O94782 whole entry, looked up): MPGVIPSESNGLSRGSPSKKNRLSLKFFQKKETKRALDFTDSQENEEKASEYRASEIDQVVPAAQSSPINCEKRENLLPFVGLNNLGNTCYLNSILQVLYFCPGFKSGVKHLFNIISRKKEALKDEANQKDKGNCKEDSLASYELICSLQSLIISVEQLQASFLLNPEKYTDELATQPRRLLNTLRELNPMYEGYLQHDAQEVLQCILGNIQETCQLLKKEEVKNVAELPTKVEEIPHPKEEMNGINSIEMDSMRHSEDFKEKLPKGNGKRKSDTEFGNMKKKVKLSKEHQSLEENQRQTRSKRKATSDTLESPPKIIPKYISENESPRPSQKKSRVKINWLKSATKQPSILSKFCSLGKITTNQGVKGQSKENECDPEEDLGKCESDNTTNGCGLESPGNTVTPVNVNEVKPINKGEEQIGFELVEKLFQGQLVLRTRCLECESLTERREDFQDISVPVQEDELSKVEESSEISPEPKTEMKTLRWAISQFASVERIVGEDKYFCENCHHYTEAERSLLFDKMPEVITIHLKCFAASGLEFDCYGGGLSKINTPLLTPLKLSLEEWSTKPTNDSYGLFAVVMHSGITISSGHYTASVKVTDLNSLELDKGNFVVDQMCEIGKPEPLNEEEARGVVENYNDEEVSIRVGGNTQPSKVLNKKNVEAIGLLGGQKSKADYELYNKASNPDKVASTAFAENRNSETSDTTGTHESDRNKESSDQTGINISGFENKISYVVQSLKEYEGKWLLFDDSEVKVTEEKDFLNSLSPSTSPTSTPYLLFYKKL
Chain of Glucocorticoid receptor (Homo sapiens) (P04150 whole entry, looked up): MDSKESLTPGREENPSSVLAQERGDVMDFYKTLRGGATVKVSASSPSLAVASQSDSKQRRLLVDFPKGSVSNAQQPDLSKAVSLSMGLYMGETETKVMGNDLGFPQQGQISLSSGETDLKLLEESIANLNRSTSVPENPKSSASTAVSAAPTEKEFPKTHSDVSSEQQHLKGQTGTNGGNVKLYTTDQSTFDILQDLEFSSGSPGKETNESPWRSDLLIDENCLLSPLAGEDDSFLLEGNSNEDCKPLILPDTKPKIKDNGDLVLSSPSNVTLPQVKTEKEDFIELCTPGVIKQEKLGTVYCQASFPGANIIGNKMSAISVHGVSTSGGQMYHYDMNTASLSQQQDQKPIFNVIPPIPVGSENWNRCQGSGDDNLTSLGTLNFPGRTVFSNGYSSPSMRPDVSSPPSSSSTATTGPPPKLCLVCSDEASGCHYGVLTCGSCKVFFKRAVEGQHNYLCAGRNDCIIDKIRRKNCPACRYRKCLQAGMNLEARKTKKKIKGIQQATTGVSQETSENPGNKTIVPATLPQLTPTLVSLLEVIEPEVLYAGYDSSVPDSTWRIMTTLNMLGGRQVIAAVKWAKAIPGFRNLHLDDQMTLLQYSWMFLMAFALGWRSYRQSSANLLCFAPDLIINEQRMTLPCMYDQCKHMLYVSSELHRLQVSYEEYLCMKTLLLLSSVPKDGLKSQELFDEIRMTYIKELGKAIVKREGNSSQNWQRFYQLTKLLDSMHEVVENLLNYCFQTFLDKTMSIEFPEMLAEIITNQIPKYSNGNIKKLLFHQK
Chain of Cytochrome P450 2C19 (Homo sapiens) (P33261 whole entry, looked up): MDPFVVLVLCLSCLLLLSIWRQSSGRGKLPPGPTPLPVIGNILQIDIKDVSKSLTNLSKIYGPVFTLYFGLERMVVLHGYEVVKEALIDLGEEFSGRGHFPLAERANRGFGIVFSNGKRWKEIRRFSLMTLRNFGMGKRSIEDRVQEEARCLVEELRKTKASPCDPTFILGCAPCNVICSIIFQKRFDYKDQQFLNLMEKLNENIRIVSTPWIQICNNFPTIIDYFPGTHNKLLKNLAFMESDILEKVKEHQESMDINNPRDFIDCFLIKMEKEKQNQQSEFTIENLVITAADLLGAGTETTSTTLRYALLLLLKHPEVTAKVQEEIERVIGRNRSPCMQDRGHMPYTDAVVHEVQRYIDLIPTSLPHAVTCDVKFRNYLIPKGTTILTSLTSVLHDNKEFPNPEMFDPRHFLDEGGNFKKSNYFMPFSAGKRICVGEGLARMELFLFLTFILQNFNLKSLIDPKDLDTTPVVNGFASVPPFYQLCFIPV

As for `COc1ccc(-n2c(=O)c(-c3cc(F)cc(F)c3)nc3cncnc32)cc1`, the Potency in experiment [1] was more than 11.4 µM; in [3], 12.6 µM (active); in experiment [6], more than 9.22 µM; in [7], more than 46 µM. For the same compound, the activity change, negative = inhibition in [2] is -5%; in experiment [4] it was -16%. The activity, negative = inhibition in experiment [5] is 6.92%. Moreover, the Potency result in experiment [8], in [9], in [10], in experiment [11], in experiment [12] and in experiment [13] was “inactive” each time. In addition, the Potency result in experiment [14] was “inactive”. Moreover, the result in experiment [15] was inactive.

For `CN(C)C(=O)c1ccc(-c2nccc(Nc3ccc(F)cc3)n2)cc1`, the Potency in experiment [1] was more than 11.4 µM; in [3], 6.31 µM (active); in experiment [6], more than 46 µM; in [7], more than 46 µM. Besides, the activity change, negative = inhibition in [2] was -14.3%; in experiment [4] it was -12.1%. Further, the activity, negative = inhibition in experiment [5] was -4.15%. Further, the Potency entry in experiment [8], in experiment [9], in [10], in experiment [11], in [12] and in [13] was “inactive” each time. The Potency entry in experiment [14] was “inactive”. Besides, the result in experiment [15] was inactive.

On to `c1ccc(CNc2ncncc2-c2cccnc2)cc1`, for which the Potency was more than 11.4 µM in experiment [1]; 2.51 µM (active) in experiment [3]; more than 46 µM in [6]; more than 46 µM in experiment [7]; 1.26 µM (active) in experiment [16]. The activity change, negative = inhibition was 1.26% in [2] and -2.51% in [4]. Further, in [5], the activity, negative = inhibition was -3.91%. The Potency result in experiment [8], in [9], in [10], in experiment [11], in [12] and in [13] was “inactive” each time. Moreover, the Potency result in experiment [14] is “inactive”. For the same compound, in [15], the outcome was inactive.

In the case of `CN(C)C(=O)c1ccc(-c2cncnc2NCc2cccnc2)cc1`, the Potency is more than 11.4 µM in [1]; 5.01 µM (active) in [3]; more than 46 µM in [6]; more than 46 µM in experiment [7]; 5.01 µM (active) in [16]; 2.51 µM (active) in experiment [17]. In addition, the activity change, negative = inhibition is 22% in [2] and 3.94% in experiment [4]. The activity, negative = inhibition in experiment [5] is 17.6%. Further, the Potency result in experiment [8], in experiment [9], in [10], in experiment [11], in [12] and in [13] was “inactive” each time. Further, the Potency entry in experiment [14] was “inactive”. The result in experiment [15] was inactive.

For `COc1cccc(Cn2c(=O)c(-c3ccc(Cl)cc3)nc3cnc(N4CCN(C)CC4)nc32)c1`, the Potency was more than 11.4 µM in [1], more than 9.22 µM in [6], more than 46 µM in experiment [7] and 15.8 µM (active) in experiment [10]. The activity change, negative = inhibition was 17.8% in [2] and 23.1% in experiment [4]. Moreover, the Potency result in experiment [3], in [8], in experiment [9], in experiment [16], in experiment [11] and in experiment [12] was “inactive” in each case. Besides, the Potency entry in experiment [13] and in experiment [14] was “inactive” in each case. Besides, the activity, negative = inhibition in experiment [5] was 4.58%. In addition, the outcome in experiment [15] was inactive.
